Laboratory results taken from PubChem BioAssay AID1159580 (chemical genetic matrix, 2015).
Values joined by “and” are separate entries in the source; they are usually repeats but may differ in a detail not shown here. Identical values can stand only once. In all, about 5,500 compounds went through this assay and about 2,000 (36%) were called active. Another 18% or so got no clear call; they are omitted. Cut-off read from the data, not from the text of the source: active = normalized growth mostly below about 0.91 (no sharp cut-off); inconclusive = no clear call, values can overlap the other calls; inactive = mostly above about 0.92. Some of the results follow.

Assay: chemical genetic growth profiling, strain panel (AID 1159580);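 note: tested at 20 µM; growth read once vehicle control cultures reached saturation at 30 °C; 1 = growth at the plate median or of vehicle wells; lower values mean less growth of the strain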
Details: S. cerevisiae deletion strains, growth OD

Measured: normalized growth

C[C@H](N)[C@H](O)c1ccc(O)c(O)c1
inactive: locus YAL013W, strain DEP1, stronger effect = lower value 1 | locus YAL021C, strain ccr4, stronger effect = lower value 1.01 | locus YAL026C, strain drs2, stronger effect = lower value 1.01 | locus YAL030W, strain snc1, stronger effect = lower value 1 | locus YBL061C, strain skt5, stronger effect = lower value 1.01 | locus YBR009C, strain hhf1, stronger effect = lower value 0.997 | locus YBR021W, strain FUR4, stronger effect = lower value 0.991 | locus YBR023C, strain chs3, stronger effect = lower value 0.999 | locus YBR171W, strain sec66, stronger effect = lower value 0.991 | locus YBR229C, strain ROT2, stronger effect = lower value 0.991 | locus YBR231C, strain swc5, stronger effect = lower value 0.982 | locus YBR279W, strain paf1, stronger effect = lower value 1.02 | locus YCL011C, strain gbp2, stronger effect = lower value 1.01 | locus YCL016C, strain dcc1, stronger effect = lower value 0.987 | locus YCL029C, strain bik1, stronger effect = lower value 0.993 | locus YCL061C, strain MRC1, stronger effect = lower value 1 | locus YCL069W, strain vba3, stronger effect = lower value 1.01 | locus YCR088W, strain abp1, stronger effect = lower value 1 | locus YDL005C, strain med2, stronger effect = lower value 0.996 | locus YDL035C, strain GPR1, stronger effect = lower value 1 | locus YDL040C, strain nat1, stronger effect = lower value 1 | locus YDL074C, strain BRE1, stronger effect = lower value 0.983 | locus YDL101C, strain DUN1, stronger effect = lower value 0.992 | locus YDL185W, strain tfp1, stronger effect = lower value 0.982 | locus YDL192W, strain arf1, stronger effect = lower value 0.979 | locus YDR001C, strain nth1, stronger effect = lower value 1.01 | locus YDR069C, strain doa4, stronger effect = lower value 1.01 | locus YDR101C, strain arx1, stronger effect = lower value 1.01 | locus YDR137W, strain rgp1, stronger effect = lower value 1 | locus YDR159W, strain sac3, stronger effect = lower value 1.01 | locus YDR162C, strain NBP2, stronger effect = lower value 0.999 | locus YDR195W, strain ref2 0.991 | locus YDR297W, strain sur2, stronger effect = lower value 1.01 | locus YDR318W, strain mcm21, stronger effect = lower value 0.98 | locus YDR334W, strain swr1, stronger effect = lower value 0.997 | locus YDR335W, strain msn5, stronger effect = lower value 1.01 | locus YDR388W, stronger effect = lower value 0.992 | locus YDR392W, strain spt3, stronger effect = lower value 0.926 | locus YDR502C, strain sam2, stronger effect = lower value 0.99 | locus YEL003W, strain gim4, stronger effect = lower value 1.01 | locus YEL037C, strain rad23, stronger effect = lower value 1 | locus YEL061C, strain CIN8 (second series), stronger effect = lower value 1.01 | locus YEL061C, strain CIN8, stronger effect = lower value 1 | locus YER015W, strain faa2, stronger effect = lower value 1 | locus YER016W, strain bim1, stronger effect = lower value 1.01 | locus YER110C, stronger effect = lower value 0.97 | locus YER111C, strain swi4, stronger effect = lower value 1 | locus YER155C, strain BEM2 (second series), stronger effect = lower value 0.994 | locus YER155C, strain BEM2, stronger effect = lower value 0.999 | locus YER167W, strain BCK2, stronger effect = lower value 1.02 | locus YFR010W, strain ubp6, stronger effect = lower value 1 | locus YGL078C, strain dbp3, stronger effect = lower value 0.962 | locus YGL086W, strain mad1, stronger effect = lower value 0.996 | locus YGL167C, strain pmr1, stronger effect = lower value 0.995 | locus YGL173C, strain kem1, stronger effect = lower value 1.01 | locus YGL227W, strain vid30, stronger effect = lower value 0.992 | locus YGL240W, strain doc1, stronger effect = lower value 1.01 | locus YGL248W, strain PDE1, stronger effect = lower value 0.988 | locus YGL253W, strain hxk2, stronger effect = lower value 1.02 | locus YGR135W, strain pre9, stronger effect = lower value 0.948 | locus YGR252W, strain gcn5, stronger effect = lower value 0.91 | locus YHR013C, strain ard1, stronger effect = lower value 1.01 | locus YHR027C, strain rpn1, stronger effect = lower value 0.996 | locus YHR030C, strain SLT2, stronger effect = lower value 1.01 and 1 | locus YHR079C, strain IRE1 (second series), stronger effect = lower value 0.993 | locus YHR079C, strain IRE1, stronger effect = lower value 1 | locus YHR094C, strain hxt1, stronger effect = lower value 0.991 | locus YHR129C, strain ARP1, stronger effect = lower value 0.996 | locus YHR142W, strain chs7, stronger effect = lower value 0.993 | locus YHR200W, strain rpn10, stronger effect = lower value 0.985 | locus YIL066C, strain RNR3, stronger effect = lower value 0.998 | locus YIL073C, strain SPO22, stronger effect = lower value 1.01 | locus YIL125W, strain kgd1, stronger effect = lower value 0.975 | locus YIR030C, strain dcg1, stronger effect = lower value 0.988 | locus YJL092W, strain hpr5, stronger effect = lower value 1 | locus YJL095W, strain BCK1 (second series), stronger effect = lower value 1.01 | locus YJL095W, strain BCK1, stronger effect = lower value 0.978 and 1.02 | locus YJL115W, strain asf1, stronger effect = lower value 1.01 | locus YJL129C, strain trk1, stronger effect = lower value 0.986 | locus YJL134W, strain LCB3, stronger effect = lower value 1 | locus YJL154C, strain vps35, stronger effect = lower value 1.01 | locus YJL164C, strain tpk1, stronger effect = lower value 1.01 | locus YJL166W, strain qcr8, stronger effect = lower value 0.992 | locus YJL168C, strain set2, stronger effect = lower value 0.978 | locus YJL187C, strain SWE1 (second series), stronger effect = lower value 0.985 | locus YJL187C, strain SWE1, stronger effect = lower value 0.998 | locus YJR043C, strain POL32, stronger effect = lower value 1.01
